From ChEMBL document CHEMBL2218924, “A broad activity screen in support of a chemogenomic map for kinase signalling research and drug discovery” (Biochem J, 2013)

Key:
[1] = target: T1, Ephrin type-B receptor 1 (Homo sapiens) (UniProt P54762); details: at 10 µM
T1 sequence (whole entry): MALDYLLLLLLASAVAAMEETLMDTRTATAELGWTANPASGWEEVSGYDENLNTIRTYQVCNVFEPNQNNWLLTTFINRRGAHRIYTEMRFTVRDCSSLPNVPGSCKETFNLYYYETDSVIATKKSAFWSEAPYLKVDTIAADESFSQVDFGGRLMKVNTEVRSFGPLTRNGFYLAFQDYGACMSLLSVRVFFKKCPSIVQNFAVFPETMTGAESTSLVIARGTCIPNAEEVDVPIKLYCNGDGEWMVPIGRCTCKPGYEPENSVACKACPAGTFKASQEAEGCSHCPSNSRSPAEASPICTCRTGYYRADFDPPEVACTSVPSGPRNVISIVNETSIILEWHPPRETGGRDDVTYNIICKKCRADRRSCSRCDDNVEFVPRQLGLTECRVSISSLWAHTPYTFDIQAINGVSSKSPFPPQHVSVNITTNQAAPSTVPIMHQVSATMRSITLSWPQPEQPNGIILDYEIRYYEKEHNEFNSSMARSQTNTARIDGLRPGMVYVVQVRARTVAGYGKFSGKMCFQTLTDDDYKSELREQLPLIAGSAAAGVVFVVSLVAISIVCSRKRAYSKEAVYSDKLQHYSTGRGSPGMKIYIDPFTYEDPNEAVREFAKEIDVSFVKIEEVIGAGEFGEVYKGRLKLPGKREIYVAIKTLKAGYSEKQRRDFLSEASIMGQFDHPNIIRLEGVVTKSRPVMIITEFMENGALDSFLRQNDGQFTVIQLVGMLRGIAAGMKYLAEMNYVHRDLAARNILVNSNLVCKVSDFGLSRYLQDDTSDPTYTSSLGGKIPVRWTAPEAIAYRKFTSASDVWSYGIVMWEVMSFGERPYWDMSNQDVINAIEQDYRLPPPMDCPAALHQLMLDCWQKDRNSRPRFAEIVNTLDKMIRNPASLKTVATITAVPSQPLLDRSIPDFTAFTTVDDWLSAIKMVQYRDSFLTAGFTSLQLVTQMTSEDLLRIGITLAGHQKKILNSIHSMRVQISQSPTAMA

[2] = target: T2, Ephrin type-B receptor 2 (Homo sapiens) (UniProt P29323); details: at 1 µM
T2 sequence (whole entry): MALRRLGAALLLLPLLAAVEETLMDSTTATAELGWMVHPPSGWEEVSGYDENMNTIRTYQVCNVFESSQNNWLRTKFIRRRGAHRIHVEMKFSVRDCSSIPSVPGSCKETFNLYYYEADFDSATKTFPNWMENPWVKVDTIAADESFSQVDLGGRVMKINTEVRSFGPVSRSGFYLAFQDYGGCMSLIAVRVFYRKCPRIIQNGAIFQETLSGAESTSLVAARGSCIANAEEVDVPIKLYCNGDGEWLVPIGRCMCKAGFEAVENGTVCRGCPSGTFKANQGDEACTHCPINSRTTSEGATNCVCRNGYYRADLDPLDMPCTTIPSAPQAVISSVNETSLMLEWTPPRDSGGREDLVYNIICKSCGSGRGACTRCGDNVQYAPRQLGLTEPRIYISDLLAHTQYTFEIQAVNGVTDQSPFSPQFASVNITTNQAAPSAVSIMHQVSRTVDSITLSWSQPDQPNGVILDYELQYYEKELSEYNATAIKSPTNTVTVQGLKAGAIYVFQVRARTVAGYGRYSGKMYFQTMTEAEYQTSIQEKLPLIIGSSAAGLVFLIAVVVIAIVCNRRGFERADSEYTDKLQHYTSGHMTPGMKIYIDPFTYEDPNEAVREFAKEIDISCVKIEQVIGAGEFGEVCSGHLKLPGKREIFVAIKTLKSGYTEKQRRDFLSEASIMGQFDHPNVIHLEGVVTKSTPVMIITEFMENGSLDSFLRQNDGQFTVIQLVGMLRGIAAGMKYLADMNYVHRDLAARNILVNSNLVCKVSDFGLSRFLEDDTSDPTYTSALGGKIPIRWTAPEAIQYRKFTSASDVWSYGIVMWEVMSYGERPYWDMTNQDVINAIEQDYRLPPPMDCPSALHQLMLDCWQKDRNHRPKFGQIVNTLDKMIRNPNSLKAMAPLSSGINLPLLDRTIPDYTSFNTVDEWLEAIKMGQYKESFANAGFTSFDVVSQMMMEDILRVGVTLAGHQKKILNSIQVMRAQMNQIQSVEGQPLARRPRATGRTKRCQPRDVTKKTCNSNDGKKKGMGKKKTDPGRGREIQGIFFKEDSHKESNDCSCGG

[3] = target: T2, Ephrin type-B receptor 2 (Homo sapiens); details: at 10 µM
[4] = target: T3, Ephrin type-B receptor 3 (Homo sapiens) (UniProt P54753); details: at 1 µM
T3 sequence (whole entry): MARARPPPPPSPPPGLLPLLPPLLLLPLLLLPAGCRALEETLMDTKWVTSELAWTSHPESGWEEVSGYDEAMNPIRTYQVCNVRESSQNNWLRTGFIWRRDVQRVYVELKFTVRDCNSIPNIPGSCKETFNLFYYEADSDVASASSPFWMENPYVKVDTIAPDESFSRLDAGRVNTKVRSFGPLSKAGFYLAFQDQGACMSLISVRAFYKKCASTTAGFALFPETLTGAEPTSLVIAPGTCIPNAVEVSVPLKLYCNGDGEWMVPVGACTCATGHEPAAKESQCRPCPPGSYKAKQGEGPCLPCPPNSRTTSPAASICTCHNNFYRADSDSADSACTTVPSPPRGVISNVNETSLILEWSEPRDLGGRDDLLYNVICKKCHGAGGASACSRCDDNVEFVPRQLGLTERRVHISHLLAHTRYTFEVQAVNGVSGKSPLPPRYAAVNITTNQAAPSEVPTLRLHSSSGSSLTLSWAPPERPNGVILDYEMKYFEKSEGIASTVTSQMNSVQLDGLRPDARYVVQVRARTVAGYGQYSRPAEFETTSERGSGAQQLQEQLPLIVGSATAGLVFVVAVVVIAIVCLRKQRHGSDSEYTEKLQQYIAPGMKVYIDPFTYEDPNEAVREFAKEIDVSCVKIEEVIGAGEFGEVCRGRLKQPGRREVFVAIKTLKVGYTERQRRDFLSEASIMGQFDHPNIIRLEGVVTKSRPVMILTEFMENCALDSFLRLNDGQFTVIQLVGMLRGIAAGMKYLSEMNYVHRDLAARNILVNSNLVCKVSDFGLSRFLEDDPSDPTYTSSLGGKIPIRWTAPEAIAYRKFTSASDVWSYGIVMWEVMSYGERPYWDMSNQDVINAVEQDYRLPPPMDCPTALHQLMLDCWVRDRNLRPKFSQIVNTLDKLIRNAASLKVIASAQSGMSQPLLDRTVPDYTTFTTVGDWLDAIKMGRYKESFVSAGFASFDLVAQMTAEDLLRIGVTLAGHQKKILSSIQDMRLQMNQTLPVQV

[5] = target: T3, Ephrin type-B receptor 3 (Homo sapiens); details: at 10 µM
[6] = target: T4, Ephrin type-B receptor 4 (Homo sapiens) (UniProt P54760); details: at 1 µM
T4 sequence (whole entry): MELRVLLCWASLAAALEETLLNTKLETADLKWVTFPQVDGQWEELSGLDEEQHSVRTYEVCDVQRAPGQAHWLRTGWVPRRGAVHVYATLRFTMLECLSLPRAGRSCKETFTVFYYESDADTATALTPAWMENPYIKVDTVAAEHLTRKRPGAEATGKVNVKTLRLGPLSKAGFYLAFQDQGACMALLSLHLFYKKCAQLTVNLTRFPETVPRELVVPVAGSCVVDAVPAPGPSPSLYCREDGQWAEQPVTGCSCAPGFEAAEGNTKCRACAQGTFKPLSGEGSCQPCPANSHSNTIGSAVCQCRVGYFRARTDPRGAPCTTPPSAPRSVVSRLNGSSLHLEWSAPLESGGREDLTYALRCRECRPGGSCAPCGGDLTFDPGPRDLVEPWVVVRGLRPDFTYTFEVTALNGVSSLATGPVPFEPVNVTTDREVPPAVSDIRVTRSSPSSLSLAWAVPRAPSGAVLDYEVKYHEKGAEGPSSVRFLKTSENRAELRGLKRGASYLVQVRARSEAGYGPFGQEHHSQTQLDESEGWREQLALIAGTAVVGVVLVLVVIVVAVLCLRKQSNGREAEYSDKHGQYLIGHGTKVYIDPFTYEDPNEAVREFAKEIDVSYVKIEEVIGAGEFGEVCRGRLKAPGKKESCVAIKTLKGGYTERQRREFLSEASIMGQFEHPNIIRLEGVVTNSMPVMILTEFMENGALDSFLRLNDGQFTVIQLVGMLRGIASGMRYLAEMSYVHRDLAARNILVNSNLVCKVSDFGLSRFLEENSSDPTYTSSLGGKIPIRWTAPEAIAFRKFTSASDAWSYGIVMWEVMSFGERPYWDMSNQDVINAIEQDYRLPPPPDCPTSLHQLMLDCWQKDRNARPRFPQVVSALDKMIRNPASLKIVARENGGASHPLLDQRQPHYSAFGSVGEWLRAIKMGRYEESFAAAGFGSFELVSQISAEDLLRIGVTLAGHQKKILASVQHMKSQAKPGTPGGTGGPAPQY

[7] = target: T4, Ephrin type-B receptor 4 (Homo sapiens); details: at 10 µM
[8] = target: Receptor tyrosine-protein kinase erbB-4 (Homo sapiens) (UniProt Q15303); details: at 1 µM
Chain of Receptor tyrosine-protein kinase erbB-4 (Homo sapiens) (Q15303 whole entry): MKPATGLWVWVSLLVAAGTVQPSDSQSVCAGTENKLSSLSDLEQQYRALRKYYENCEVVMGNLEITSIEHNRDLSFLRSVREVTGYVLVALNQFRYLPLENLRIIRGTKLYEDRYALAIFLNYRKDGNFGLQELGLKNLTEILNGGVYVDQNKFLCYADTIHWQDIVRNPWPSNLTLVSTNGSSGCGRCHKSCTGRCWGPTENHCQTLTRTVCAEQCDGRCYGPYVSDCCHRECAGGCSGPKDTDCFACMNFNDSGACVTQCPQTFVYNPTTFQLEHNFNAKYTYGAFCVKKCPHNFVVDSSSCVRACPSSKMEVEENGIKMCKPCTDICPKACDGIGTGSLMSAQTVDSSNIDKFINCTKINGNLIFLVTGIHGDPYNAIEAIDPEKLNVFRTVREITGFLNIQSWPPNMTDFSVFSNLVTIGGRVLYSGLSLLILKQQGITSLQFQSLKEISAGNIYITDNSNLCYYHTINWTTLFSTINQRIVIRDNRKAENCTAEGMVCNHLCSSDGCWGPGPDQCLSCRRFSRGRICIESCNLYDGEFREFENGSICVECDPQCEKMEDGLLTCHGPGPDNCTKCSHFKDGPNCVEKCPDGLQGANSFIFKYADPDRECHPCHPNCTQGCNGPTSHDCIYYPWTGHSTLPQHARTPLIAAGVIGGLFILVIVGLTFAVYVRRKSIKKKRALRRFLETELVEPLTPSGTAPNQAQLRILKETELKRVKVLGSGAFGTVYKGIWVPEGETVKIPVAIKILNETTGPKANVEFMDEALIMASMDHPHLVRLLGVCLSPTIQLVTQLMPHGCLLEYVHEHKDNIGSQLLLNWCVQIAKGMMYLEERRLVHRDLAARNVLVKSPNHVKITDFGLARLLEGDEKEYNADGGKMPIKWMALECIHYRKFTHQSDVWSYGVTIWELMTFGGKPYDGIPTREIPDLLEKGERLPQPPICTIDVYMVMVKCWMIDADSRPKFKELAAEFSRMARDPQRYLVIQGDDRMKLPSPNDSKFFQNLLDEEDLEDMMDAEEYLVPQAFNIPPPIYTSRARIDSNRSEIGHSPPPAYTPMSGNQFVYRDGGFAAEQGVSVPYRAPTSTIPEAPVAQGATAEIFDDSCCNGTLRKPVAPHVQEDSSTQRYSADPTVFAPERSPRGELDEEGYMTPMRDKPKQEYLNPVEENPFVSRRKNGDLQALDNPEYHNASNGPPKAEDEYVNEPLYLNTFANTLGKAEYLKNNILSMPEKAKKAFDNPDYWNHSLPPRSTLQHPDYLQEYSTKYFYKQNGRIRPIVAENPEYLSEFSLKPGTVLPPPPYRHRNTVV

[9] = target: Receptor tyrosine-protein kinase erbB-4 (Homo sapiens) (UniProt Q15303); details: at 10 µM
[10] = target: Focal adhesion kinase 1 (Homo sapiens) (UniProt Q05397); details: at 1 µM
Chain of Focal adhesion kinase 1 (Homo sapiens) (Q05397 2-1052 limits assumed): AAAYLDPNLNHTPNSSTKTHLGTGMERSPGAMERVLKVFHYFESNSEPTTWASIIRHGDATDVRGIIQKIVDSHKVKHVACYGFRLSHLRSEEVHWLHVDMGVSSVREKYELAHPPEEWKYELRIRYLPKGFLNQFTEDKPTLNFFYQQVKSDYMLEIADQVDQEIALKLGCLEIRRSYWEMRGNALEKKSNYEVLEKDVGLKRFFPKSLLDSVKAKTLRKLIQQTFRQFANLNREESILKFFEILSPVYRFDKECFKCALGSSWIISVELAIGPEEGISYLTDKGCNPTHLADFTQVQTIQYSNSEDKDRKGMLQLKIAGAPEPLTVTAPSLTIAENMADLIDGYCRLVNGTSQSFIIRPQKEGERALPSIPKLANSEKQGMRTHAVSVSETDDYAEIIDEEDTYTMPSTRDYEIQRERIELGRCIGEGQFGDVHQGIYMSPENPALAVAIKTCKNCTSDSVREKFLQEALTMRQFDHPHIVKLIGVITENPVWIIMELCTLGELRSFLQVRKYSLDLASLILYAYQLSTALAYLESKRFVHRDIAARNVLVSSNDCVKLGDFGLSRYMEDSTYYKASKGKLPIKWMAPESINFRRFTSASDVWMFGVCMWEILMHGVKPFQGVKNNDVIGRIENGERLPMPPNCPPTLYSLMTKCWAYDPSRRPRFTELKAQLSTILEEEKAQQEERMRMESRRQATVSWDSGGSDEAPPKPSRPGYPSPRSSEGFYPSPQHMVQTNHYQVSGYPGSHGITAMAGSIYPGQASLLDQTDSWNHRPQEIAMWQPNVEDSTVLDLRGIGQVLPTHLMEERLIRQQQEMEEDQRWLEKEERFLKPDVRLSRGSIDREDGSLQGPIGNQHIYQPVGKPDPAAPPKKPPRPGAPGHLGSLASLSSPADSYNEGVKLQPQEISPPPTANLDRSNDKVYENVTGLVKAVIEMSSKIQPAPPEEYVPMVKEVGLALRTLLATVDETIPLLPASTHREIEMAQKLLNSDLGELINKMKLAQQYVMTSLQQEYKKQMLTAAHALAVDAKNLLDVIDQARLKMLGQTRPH

Row | Compound | residual activity [1] | residual activity [2] | residual activity [3] | residual activity [4] | residual activity [5] | residual activity [6] | residual activity [7] | residual activity [8] | residual activity [9] | residual activity [10]
1 | Ic1cccc(CSc2nnc(-c3ccncc3)o2)c1 | 84% | 106% | 109% | 104% (inactive) | 101% | 84% | 84% | 94% | 91% | 96%
2 | CCOc1cc2ncnc(Nc3cccc(Br)c3)c2cc1OCC | 5% | 46% | 0% | 108% (inactive) | 126% | 19% | -1% | 10% | -4% | 139%
3 | COc1cccc(-c2cc(=O)c3ccccc3o2)c1N | 100% | 118% | 132% | 107% (inactive) | 112% | 94% | 109% | 90% | 93% | 115%
4 | Cc1ccc(S(=O)(=O)/C=C/C#N)cc1 | 92% | 122% | 126% | 118% (inactive) | 111% | 97% | 90% | 95% | 90% | 105%
5 | Oc1n[nH]c2nnc(-c3c(-c4ccccc4)nn4ccccc34)cc12 | 83% | 123% | 128% | 109% (inactive) | 103% | 86% | 80% | 92% | 75% | 98%
6 | CN(C)CCCn1cc(C2=C(c3c[nH]c4ccccc34)C(=O)NC2=O)c2ccccc21 | 59% | 119% | 113% | 108% (inactive) | 110% | 124% | 118% | 113% | 86% | 133%
7 | Cc1nc(-c2ccccc2)c(-c2ccncc2)o1 | 55% | 36% | 31% | 126% (inactive) | 107% | 105% | 79% | 118% | 110% | 111%
8 | O=C1NC(=O)c2c1c1c3ccccc3[nH]c1c1[nH]c3cc(Br)ccc3c21 | 98% | 106% | 101% | 107% (inactive) | 83% | 102% | 93% | 95% | 83% | 98%
9 | Cn1cc(/C=C2\C(=O)Nc3ccc(S(N)(=O)=O)cc32)c2ccccc21 | 21% | 73% | 49% | 100% (inactive) | 117% | 57% | 11% | 94% | 85% | 103%
10 | COc1ccc(OC)c2c(=S)c3ccccc3[nH]c12 | 83% | 114% | 118% | 114% (inactive) | 101% | 97% | 102% | 80% | 77% | 91%
11 | O=C1Nc2ccc(Br)cc2/C1=C\c1cc2c([nH]1)CCCC2 | 107% | 111% | 115% | 114% (inactive) | 117% | 118% | 132% | 109% | 106% | 78%
12 | Nc1ccc2ncnc(NCCc3ccc(Oc4ccccc4)cc3)c2c1 | 96% | 111% | 93% | 105% (inactive) | 98% | 96% | 98% | 33% | 2% | 106%
13 | CO[C@H]1C[C@@H]2CC[C@@H](C)[C@@](O)(O2)C(=O)C(=O)N2CCCC[C@H]2C(=O)O[C@H]([C@H](C)C[C@@H]2CC[C@@H](O)[C@H](OC)C2)CC(=O)[C@H](C)/C=C(\C)[C@@H](O)[C@@H](OC)C(=O)[C@H](C)C[C@H](C)/C=C/C=C/C=C/1C | 105% | 121% | 105% | 100% (inactive) | 57% | 112% | 147% | 106% | 130% | 118%
14 | O=C(O)c1ccc2c3c1cccc3c(=O)n1c3ccccc3nc21 | 98% | 105% | 108% | 98% (inactive) | 110% | 102% | 100% | 105% | 95% | 112%
15 | O=C(Nc1cccc(Nc2nccc(Nc3cccc(C(F)(F)F)c3)n2)c1)C1CC1 | 7% | 93% | 26% | 106% (inactive) | 113% | 109% | 10% | 98% | 96% | 51%
16 | c1ccc2c(-c3ccncc3)c[nH]c2c1 | 110% | 108% | 111% | 106% (inactive) | 112% | 111% | 108% | 88% |  | 
17 | COc1ccc(C(=O)Nc2sc3c(c2C(N)=O)CCCC3)cc1OC | 100% | 122% | 110% | 110% (inactive) | 122% | 98% | 120% | 87% | 97% | 119%
18 | CC(=O)O/N=C1\C(=C2\C(=O)Nc3cc(Br)ccc32)Nc2ccccc21 | 47% | 103% | 60% | 107% (inactive) | 107% | 71% | 65% | 96% | 90% | 95%
19 | Cc1ccc(NC2=CC(=O)c3sc(C)nc3C2=O)cc1 | 97% | 123% | 121% | 104% (inactive) | 99% | 98% | 96% | 77% | 88% | 96%
